Compound activity (PubChem)
Hits are enriched below; roughly 4.5% of the tested compounds scored in any of these assays.
PrP UTR inh: inhibition of PrP 5' UTR reporter expression | cell-based PrP 5' UTR mRNA reporter, plate reader | inhibition, % (concentration not given with the values) | hit rate 0.35% among 340,000 | AID 488862; in the data active = inhibition above about 52%; note: 0 = median of the neutral control wells
GDH-TPI counter-1: GDH-TPI coupled enzyme inhibition counter-screen; GDH-TPI coupled enzyme counterscreen, NADH absorbance; inhibition, % at 4.8 µM; hit rate 1.2% among 360,000; AID 588335; in the data active = inhibition above about 30%;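 note: 0% = DMSO wells and 100% = wells lacking the enzyme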
FBA Mtb inh: Mtb fructose-bisphosphate aldolase inhibition | P9WQA3 | purified M. tuberculosis FBA, fluorescence read-out | inhibition, % at 1 µM | hit rate 2.3% among 360,000 | AID 588726;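 note: 0% = vehicle and 100% = reference inhibitor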
BJeLR viability: kills HRASV12-expressing BJeLR cells; BJeLR (HRASV12) viability, CellTiter-Glo ATP luminescence, 48 h; inhibition, % (no concentration beside the values); hit rate 0.17% among 300,000; in the data active = inhibition above about 50%
PfHsp40 rescue: rescue of PfHsp40-mediated yeast toxicity. S. cerevisiae expressing PfHsp40, growth rescue, ATP luminescence. growth rescue, % at 12.5 µM. hit rate 0.68% among 340,000. AID 504582; in the data active = growth rescue above about 28%, passing the limit was not always enough;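 note: yeast W303a lacking pdr1 and pdr3 grown in galactose medium; growth measured after three days at 30 °C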
PrPC surface inh: reduces human prion protein on the cell surface. P04156. cell surface PrPC, TR-FRET read-out. inhibition, % at 13.8 µM. hit rate 0.43% among 370,000. AID 720596; in the data active = inhibition above about 24%; note: 0% = median of the test wells and 100% = reference compound wells
PrP UTR cherry: prion 5' UTR mRNA inhibition, cherry-pick retest; shares compounds with PrP UTR inh; inhibition, % at 2.5 µM; hit rate 48% among 1,100; cell-based prion protein 5' UTR reporter, plate reader; in the data active = inhibition above about 54%
Mtb FBA inh conf: Mtb FBA inhibition, confirmed. inhibition, % at 1 µM. purified M. tuberculosis FBA, fluorescence read-out. AID 651616. shares compounds with FBA Mtb inh. hit rate 78% among 5,600;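 note: 0% = vehicle wells and 100% = reference inhibitor wells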
GDH-TPI counter-2: counter-screen for M. tuberculosis FBA inhibitors: GDH-TPI coupled enzyme inhibition; GDH-TPI coupled enzyme counterscreen, fluorescence; AID 652141; hit rate 81% among 5,600; inhibition, % at 1 µM; shares compounds with FBA Mtb inh; in the data active = inhibition above about 10%
PrPC confirm: confirmation of inhibitors of cell surface human prion protein. shares compounds with PrPC surface inh. cell surface PrPC level, TR-FRET. inhibition, % at 13.8 µM. hit rate 65% among 1,500. AID 743200; in the data active = inhibition above about 25%
LD9 cytotox: kills or reduces viability of LD9 cells in PrPc counter-screen; shares compounds with PrPC surface inh; LD9 cells cytotoxicity, luminescence viability; inhibition, % at 13.8 µM; hit rate 29% among 1,500; in the data active = inhibition above about 9.5%
Starred values were filed as active, the others as inactive; nt = not tested or not shown. Cut-off read from the data, not from the text of the source, unless noted: active = inhibition above about 27%; inactive = the rest.

SMILES	PrP UTR inh	GDH-TPI counter-1	FBA Mtb inh	BJeLR viability	PfHsp40 rescue	PrPC surface inh	PrP UTR cherry	PrPC confirm	LD9 cytotox	others
COC(=O)c1ccc(/C=C2/SC(=S)N(CCCC(=O)Nc3ccccn3)C2=O)cc1	-42	6	1	4	0	1	nt	nt	nt
O=C1NC2C(O)C(O)C(O)C(O)C2c2cc3c(c(O)c21)OCO3 (stereo not given)	61*	7	1	nt	0	90*	83*	100*	32*
CC/C=C/CC(=O)N[C@@H](c1ccccc1)[C@@H](O)C(=O)O[C@H]1C[C@@]2(O)[C@@H](OC(=O)c3ccccc3)C3[C@](C)(C(=O)[C@H](OC(C)=O)C(=C1C)C2(C)C)[C@@H](O)C[C@H]1OC[C@@]31OC(C)=O (stereo not given in full)	59*	-10	0	30	0	26*	85*	23	-2
CC(=O)O[C@H]1C(=O)[C@@]2(C)[C@H]([C@H](OC(=O)c3ccccc3)[C@]3(O)C[C@H](OC(=O)[C@H](O)C(NC(=O)c4ccccc4)c4ccccc4)C(C)=C1C3(C)C)[C@]1(OC(C)=O)CO[C@@H]1C[C@@H]2O (stereo not given in full)	70*	-2	0	40	0	31*	88*	27*	8
COC(=O)[C@]12C[C@H](CC(=O)NCc3cccs3)C(=O)N(Cc3ccc(Cl)cc3Cl)C1=C[C@H](COCc1ccccc1)O[C@@H]2C	nt	nt	nt	nt	nt	1	nt	nt	nt
O=C(c1ccccc1)n1ccc(-c2cnc(-c3ccccc3)s2)n1	54*	12	95*	2	-1	-9	-35	nt	nt	Mtb FBA inh conf=73*;GDH-TPI counter-2=58*
CC(=O)c1c(C)[nH]c(C(=O)CSc2nnc(N)s2)c1C	55*	12	-4	-4	1	30*	1	30*	-2
CC(C)CCCCCCCCCCCCC(=O)NCC(=O)NC1C(C)OC(Nc2ncnc3nc[nH]c23)C(O)C1O (stereo not given)	75*	3	3	nt	-1	25*	77*	79*	33*
O=C(CN1CCN(Cc2ccccc2Cl)C1=O)NCc1ccccn1	-2	19	-3	3	0	10	nt	nt	nt
Oc1ccccc1C1=NN(c2ccccc2)C(c2ccc(F)cc2)C1 (stereo not given)	-65	1	1	-5	-1	-3	nt	nt	nt
O=C(NC1CCCCN(Cc2ccc(OC(F)(F)F)cc2)C1=O)c1ccc2ccccc2c1 (stereo not given)	nt	nt	nt	nt	nt	-1	nt	nt	nt
CC(=O)O[C@H]1C(=O)[C@@]2(C)[C@H]([C@H](OC(=O)c3ccccc3)[C@]3(O)C[C@H](OC(=O)[C@H](O)[C@@H](NC(=O)c4ccccc4)c4ccccc4)C(C)=C1C3(C)C)[C@]1(OC(C)=O)CO[C@@H]1C[C@@H]2O	55*	9	2	nt	-1	35*	88*	24	3
O=C1NC2C(=CC(O)C(O)C2O)c2cc3c(c(O)c21)OCO3 (stereo not given)	88*	8	9	nt	0	89*	95*	97*	55*
Cc1ccc(C(=O)n2c(N)nc3ccccc32)cc1	74*	5	-4	34	-1	25*	55*	-3	3
O=C(/C=C/c1cccs1)Nc1ccc([N+](=O)[O-])cc1	-39	17	0	23	0	-8	nt	nt	nt
COc1cc(OC)cc(-c2cc3cc4c(cc3cn2)OCO4)c1	62*	3	4	nt	10	nt	81*	nt	nt
COc1ccccc1C(=O)N1CCN(c2ccc(N3CCOCC3)nn2)CC1	-6	6	21	-1	0	-12	nt	nt	nt
Cc1ccc(SCCNS(=O)(=O)c2ccc3c(c2)OCCO3)cc1	-6	5	4	0	4	-2	nt	nt	nt
COc1ccc(NC(=O)Cc2nnc(SCC(=O)Nc3ccccc3)n2C)cc1	-22	-2	-2	-15	-1	2	nt	nt	nt
NC1=C(Cl)C(=O)c2ccc(S(N)(=O)=O)cc2C1=O	96*	11	0	nt	-1	34*	96*	44*	98*
Cc1cc(C)c2c(N)c(C(=O)Nc3ncc(C)s3)sc2n1	89*	20	43*	nt	0	-28	84*	nt	nt	Mtb FBA inh conf=121*;GDH-TPI counter-2=119*
CC1CCN(C(=O)C2c3ccccc3C(=O)N3CCc4ccccc4C23)CC1 (stereo not given)	-14	0	1	-10	2	-5	nt	nt	nt
CS(=O)(=O)Nc1ccccc1C(=O)NCC1(N2CCCCC2)CCCCC1	67*	-2	45*	-1	0	3	-4	nt	nt	Mtb FBA inh conf=9;GDH-TPI counter-2=-5
Cc1cccc2cc(C#N)c(SCC(=O)N3CC(=O)Nc4ccccc43)nc12	64*	4	2	54*	0	29*	81*	70*	16*
CCOC(=O)C1Cn2c(nc3c(c2=O)C(C)(C)Cc2ccccc2-3)S1 (stereo not given)	-30	2	8	-12	0	-5	nt	nt	nt
SMILES	PrP UTR inh	GDH-TPI counter-1	FBA Mtb inh	BJeLR viability	PfHsp40 rescue	PrPC surface inh	PrP UTR cherry	PrPC confirm	LD9 cytotox	others
CC(C)(C)C(=O)OC12CCCN(C1)/C(=C/c1ccncc1)C2 (stereo not given)	nt	nt	nt	nt	nt	9	nt	nt	nt
Nc1ncnc2c(C3OC(CO)C(O)C3O)scc12 (stereo not given)	58*	10	74*	nt	145*	55*	82*	nt	nt	Mtb FBA inh conf=180*;GDH-TPI counter-2=119*
Nc1nc(F)nc2c1ncn2[C@@H]1O[C@H](CO)[C@@H](O)[C@H]1O	94*	1	3	97*	-3	45*	94*	44*	54*
Cc1ccc(-c2cn3nc(C)c(C)nc3n2)cc1	67*	-3	34*	7	-1	-31	65*	nt	nt	Mtb FBA inh conf=3;GDH-TPI counter-2=3
O=C1c2cnc3nc(SCc4cccc(Cl)c4)nn3c2CC2c3ccccc3CCN12 (stereo not given)	-31	-8	1	0	0	3	nt	nt	nt
O=C(Nc1ccc(S(=O)(=O)NCc2ccccc2)cc1)c1ccc(Br)o1	1	12	7	nt	1	6	nt	nt	nt
Nc1ccc(C(=O)Nc2ccc3nc(-c4ccncc4)[nH]c3c2)cc1	-4	17	-1	0	1	8	nt	nt	nt
COc1ccc(C[C@H]2NC[C@H](O)[C@H]2OC(C)=O)cc1	92*	4	7	82*	0	89*	96*	102*	47*
